15 compounds from PubChem BioAssay (NCI) can be followed below.

This is part of a sample that, as a whole, favours compounds with a hit. Of some 83,000 tested, about 20% had one in any assay.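 Testing used 96-well plates and a 48-hour single-concentration exposure. Example: -40 means 40% of the starting cells died.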 Unmarked numbers belong to inactive results. Activity calls are given as the source filed them. How the source made its calls: active means growth percent below 10; inactive means the rest.

Common to all, as to assay: NCI-60 one-dose screen, 48 h (100 = growth as untreated, 0 = no growth, -100 = all killed)
Conditions in all cases: 10 µM unless noted

Test [1] deals with T-47D breast.
Test [2] deals with BT-549 breast.
Test [3] concerns MDA-MB-435 melanoma.
In test [4] the test system is SW-620 colon.
The subject of test [5] is MCF7 breast.
Test [6] relates to HCT-116 colon.
Test [7] deals with HCC-2998 colon.
For test [8], the system named is KM12 colon.

Take `CCOc1cc(/C=C/C(=O)C(C(=O)/C=C/c2ccc(OC(=O)CNc3nc4ccccc4[nH]3)c(OCC)c2)C(=O)CNc2nc3ccccc3[nH]2)ccc1OC(=O)CNc1nc2ccccc2[nH]1`: the growth in test [1] is 37.3%; in test [2] it was -31.3% (active); in test [3], -37.6% (active); in test [4], -71.4% (active); in test [5], 0.893% (active); in test [6] it was -61.3% (active). Moreover, the growth is -41.5% (active) in test [7] and -70.8% (active) in test [8].
`CCCCCCCCCCNCCSS(=O)(=O)O`: the growth in test [1] is 88.7%; in test [2] it was 113%; in test [3] it was 62.4%; in test [4], 81.8%; in test [5] it was 19.2%; in test [6] it was 52.9%. Moreover, the growth in test [7] was 76.4%; in test [8] it was 4.36% (active).
Regarding `COc1cc(/C=C2\CN(C)CC3=C2Nc2nc(SC)[nH]c(=O)c2C3c2cc(OC)c(OC)c(OC)c2)cc(OC)c1OC` (stereo not given), the growth in test [1] was 85.4%; in test [2] it was 54.9%; in test [3], 2.77% (active); in test [4], 11.7%; in test [5], 33.5%; in test [6], -46.3% (active). Also, the figures for the growth in test [7] and in test [8] were 49.9% and 37.2%, respectively.
For `COc1cnc2c(c1)C(=O)c1c-2n(CCCN2CCC(O)CC2)c(=O)c2cc(F)ccc12`, the growth in test [1] was -4.28% (active); in test [2], 0.525% (active); in test [3], 8.13% (active); in test [4], 6.58% (active); in test [5] it was 0.145% (active); in test [6], -71.7% (active). Further, the growth in test [7] is 13.5%; in test [8], -6.17% (active).
Consider `COc1ccc(C(=O)/C=C/c2cccc(Nc3ccnc4cc(Cl)ccc34)c2)cc1`, for which the growth in test [1] was 15.7%; in test [2], 20.6%; in test [3], 28.1%; in test [4], 19%; in test [5] it was 23.4%; in test [6], 9.57% (active). Further, the growth in test [7] is 68.8%; in test [8], 53%.
Turning to `O=C(O)CCNS(=O)(=O)c1ccc(-c2ccccc2)cc1`, the growth in test [1] was 108%; in test [2], 127%; in test [3], 102%; in test [4], 95.4%; in test [5] it was 106%; in test [6], 108%. In addition, the figures for the growth in test [7] and in test [8] were 111% and 117%, respectively.
As to `CC(=O)O[C@H]1CC[C@@]2(C)C(=CC[C@@H]3[C@@H]2CC[C@]2(C)C(c4cccnc4)=CC[C@@H]32)C1`, the growth in test [1] was 47.2%; in test [2] it was 63.4%; in test [3], 34.5%; in test [4], 76.4%; in test [5], 46%; in test [6], 54.1%. Further, the growth in test [7] is 65.1%; in test [8], 53.7%.
In the case of `COc1cc(/C=C/C(=O)c2c(C)n([O-])c3ccccc3[n+]2=O)cc(OC)c1OC`, the growth is 34.9% in test [1]; 27.3% in test [2]; 46.3% in test [3]; 43.7% in test [4]; 20.8% in test [5]; 30.6% in test [6]. In addition, the values for the growth in test [7] and in test [8] were 60.5% and 61.2%, respectively.
In the case of `COc1ccc(Oc2ccccc2NC(=O)CNC(=O)c2cccc3ccccc23)cc1`, the growth in test [1] was 41.6% [5 µM]; in test [2], 30.9% [5 µM]; in test [3] it was 1.66% [5 µM] (active); in test [4], 25.6% [5 µM]; in test [5], 23.5% [5 µM]; in test [6], 10.9% [5 µM]. The growth is 33.7% [5 µM] in test [7] and 26.5% [5 µM] in test [8].
Take `CCCCCCCCCCN1CCC(N2CCCCC2)CC1`: the growth was -55.9% (active) in test [1]; 37.5% in test [2]; -25% (active) in test [3]; -56.9% (active) in test [4]; -60.8% (active) in test [5]; -65.2% (active) in test [6]. For the same compound, the growth in test [7] is 14.8%; in test [8], -6.35% (active).
Regarding `COc1ccc(-c2cc(-c3nnc(SCC(=O)Nc4ccc(C(C)=O)cc4)n3-c3ccccc3)c3ccccc3n2)cc1OC`, the growth in test [1] is 84%; in test [2], 86.1%; in test [3], 105%; in test [4], 104%; in test [5], 95.2%; in test [6], 83.4%. For the same compound, the growth in test [7] was 99.6%; in test [8] it was 95.9%.
As to `O=C1Nc2ccc(Cl)cc2[C@@](C#CC2CC2)(C(F)(F)F)O1`, the growth in test [1] is 70.4%; in test [2] it was 117%; in test [3], 88%; in test [4], 107%; in test [5], 105%; in test [6], 82.9%. For the same compound, the values for the growth in test [7] and in test [8] were 108% and 86.1%, respectively.
Take `BrC1CC(Br)c2c1c1c(c3c2C(Br)CC3Br)C(Br)CC1Br` (stereo not given): the growth in test [1] is 91.8%; in test [2], 125%; in test [3], 103%; in test [4] it was 83%; in test [5] it was 49.6%; in test [6] it was 80.9%. The growth in test [7] is 87.5%; in test [8], 129%.
Turning to `CS(=O)(=O)N1CCN(Cc2cc3nc(-c4cccc5[nH]ncc45)nc(N4CCOCC4)c3s2)CC1` (tested in a mixture with another compound), the growth in test [1] was -7.59% (active); in test [2] it was 33.6%; in test [3], 15.9%; in test [4], 40.8%; in test [5] it was 6.96% (active); in test [6] it was 23.8%. Also, the results for the growth in test [7] and in test [8] were -9.43% (active) and 24.8%, respectively.
For the compound `O=C1CNc2cc(Cl)ccc2N1`, the growth was 99.5% in test [1]; 97.7% in test [2]; 114% in test [3]; 105% in test [4]; 102% in test [5]; 104% in test [6]. The growth in test [7] was 104%; in test [8], 103%.
